Sampled rows, rich in hits. Any-hit rate of the full collection: about 2.4%.
D2 ag-1: Beta-Arrestin HTS for Positive Allosteric Modulators of the Human D2 Dopamine Receptor: Agonists; AID 624465, 2012; 360,000 compounds, 0.084% hits; D(2) dopamine receptor (Homo sapiens), P14416; activation, % (test concentration not listed); DiscoveRx PathHunter D2 beta-arrestin, luminescence, 90 min; 100% = 57 uM dopamine signal; in the data active means activation above about 40%; inconclusive means between about 15% and that limit
Target sequence (P14416 whole entry, looked up): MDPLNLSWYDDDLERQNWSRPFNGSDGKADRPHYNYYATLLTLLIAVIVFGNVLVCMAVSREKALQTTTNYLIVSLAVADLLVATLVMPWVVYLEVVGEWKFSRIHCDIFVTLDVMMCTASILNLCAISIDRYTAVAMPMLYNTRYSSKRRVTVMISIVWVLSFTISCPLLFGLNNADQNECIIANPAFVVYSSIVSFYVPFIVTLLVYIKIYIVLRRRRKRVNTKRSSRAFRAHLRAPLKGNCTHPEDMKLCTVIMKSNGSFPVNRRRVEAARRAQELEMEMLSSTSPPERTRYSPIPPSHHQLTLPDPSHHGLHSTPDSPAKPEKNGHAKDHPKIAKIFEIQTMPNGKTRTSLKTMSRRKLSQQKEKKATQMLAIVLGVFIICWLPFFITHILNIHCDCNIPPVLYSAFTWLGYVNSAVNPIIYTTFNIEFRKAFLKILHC
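DiscoveRx PathHunter D2 beta-arrestin cells (2,100/well) attached overnight, then compound-stimulated 90 min at 37 C in HBSS/10 mM HEPES/0.1% Tween-20 buffer; beta-galactosidase complementation read by luminescence after 1 h at ambient temperature. Dopamine 57 uM final (EC100) as control.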
D2 antag: HTS Assay for Allosteric Antagonists of the Human D2 Dopamine Receptor: Primary Screen for Antagonists; D(2) dopamine receptor (Homo sapiens), P14416; HEK293 TREx D2 cells, calcium flux, dopamine EC80; inhibition, % at 10 µM; 340,000 compounds, 2% hits; in the data active means inhibition above about 30%; inactive means below that, where a call was filed
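Overnight-induced (tetracycline, 30 C) HEK293 T-REx cells carrying force-coupled D2 receive a no-wash calcium dye, then compound, then EC80 dopamine at 180 s; signals are read kinetically throughout.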
D2 PAM-1: Beta-Arrestin HTS for Positive Allosteric Modulators of the Human D2 Dopamine Receptor: Potentiators | D(2) dopamine receptor (Homo sapiens), P14416 | DiscoveRx D2 beta-arrestin cells, luminescence, 90 min; 100% = 57 uM dopamine signal | potentiation, % (no concentration beside the values) | 360,000 compounds, 0.23% hits; in the data active means potentiation above about 50%; inconclusive means mostly about 30% to 49%
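PathHunter beta-arrestin assay in DiscoveRx D2 cells. Compounds were added with an EC20 of dopamine (50 nM final) for 90 min at 37 deg C. Luminescence was read 1 h after detection reagent, with 57 uM dopamine as the EC100 control.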
D2 ag-2: HTS Assay for Allosteric Agonists of the Human D2 Dopamine Receptor: Primary Screen for Agonists; activation, % at 2 µM; AID 485358, 2010; HEK293 T-REx D2 cells, calcium flux agonist mode; 340,000 compounds, 0.53% hits;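 active means activation over 3 SD above normal in the single-dose calcium agonist read, cut at about 30% in these data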
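HEK293 Trex D2 cells, tetracycline-induced, o/n 30 C 5% CO2; no-wash Ca dye, RT 30–90 min; 10-cycle baseline, 23 nl cpd added, kinetic Ca read 180 s; agonist hits = positive Ca response.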
D2 PAM-2: HTS Assay for Positive Allosteric Modulators of the Human D2 Dopamine Receptor: Primary Screen for Potentiators; D(2) dopamine receptor (Homo sapiens), P14416; HEK293 T-REx D2, calcium flux, EC20 dopamine potentiation; potentiation, % at 10 µM; 340,000 compounds, 0.34% hits;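 active means potentiation over 3 SD above the plate norm, cut at about 30% in these data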
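Calcium flux readout, no-wash dye, 1 read/s. Inducible HEK293 Trex D2 line, overnight 30 C. Compound alone 180 s (agonist flags), then EC20 dopamine, another 180 s to score potentiation.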
Numbers stand for hits; i = inactive; ? = inconclusive; nt = no result shown; ! = not confirmed by another sample.

SMILES | D2 ag-1 | D2 antag | D2 PAM-1 | D2 ag-2 | D2 PAM-2
Cc1ccccc1NC(=O)CC1SCCNC1=O (configuration not stated) | i | 45 | i | i | i
CC(C)n1cnc2c(N(C)c3ccccc3)nc(N(CCN(C)C)Cc3ccccc3)nc21 | i | 34 | i | i | i
O=C(CNC(=O)c1ccco1)OCc1c(F)cccc1Cl | i | i | i | i | 41
Oc1ccc2ccccc2c1C=Nc1cc(C(F)(F)F)ccc1N1CCCC1 | i | i | 55 | i | i
O=C1CC(N2CCN(c3ccccc3)CC2)C(=O)N1c1ccc2c(c1)OCCO2 (configuration not stated) | i | 37.9 | i | i | i
CCOC(=O)c1cccc(NC(=O)CCn2c(=O)oc3ccccc32)c1 | i | 32.1 | i | i | i
CCCN(CCC)CCNC(=O)Cn1cnc2sc(C)c(S(=O)(=O)N3CCN(c4ccccc4OC)CC3)c2c1=O | nt | nt | nt | nt | i
COCCOc1ccc(C(F)(F)F)cc1NC(=O)c1ccc(C(F)(F)F)cc1 | i | 59 | i | i | i
Cc1ccc(S(=O)(=O)N(C)C)cc1NC(=S)NCc1ccco1 | i | 40 | i | i | nt
O=C(Nc1ccc(S(=O)(=O)Nc2ncccn2)cc1)c1cccnc1 | i | 42 | i | i | i
O=C(NCCCn1ccnc1)C(=O)NCC(c1ccco1)N1CCN(c2ccc(F)cc2)CC1 (configuration not stated) | i | i | i | i | i
O=C(CN1CCN(Cc2ccccc2F)C1=O)NC1CCCC1 | i | 40 | i | i | i
COc1ccc(-n2ccn(CC(=O)NCc3ccc(C)cc3)c(=O)c2=O)cc1OC | nt | nt | nt | i | i
COc1ccc(O)c(N)c1 | nt | i | nt | i | 43
CCCCNc1nc2ccccc2n1CC(=O)N1CCc2ccccc2C1 | i | 52.9 | i | i | i
CC(=O)N1CCc2cc(Br)cc(S(=O)(=O)CCC(=O)N3CCN(c4ccccc4Cl)CC3)c21 | nt | nt | nt | nt | i
Clc1ccc2c(c1)CCc1cccnc1C2=C1CCNCC1 | nt | 30.2 | nt | nt | nt
COc1ccc(O)c(/C=N/NC(=O)CCC(=O)Nc2cccc(C)c2)c1 | i | i | i | i | i
Cc1cc(C)cc(NC(=O)NCC(O)COc2ccc([N+](=O)[O-])cc2)c1 (configuration not stated) | i | 38.2 | i | i | i
O=C(CSc1n[nH]c(-c2ccccc2)n1)NCCCc1ccccc1 | nt | nt | nt | i | i
CCc1ccccc1NC(=O)CCNS(=O)(=O)c1ccc2c(c1)CCN2C(=O)C1CC1 | nt | nt | nt | i | i
Cc1cc2ncn(/N=C/c3ccc([N+](=O)[O-])s3)c2cc1C | i | i | 71 | i | i
Cc1ccc2oc(=O)c3cc(C(=O)NCCCOC(C)C)sc3c2c1 | nt | nt | nt | i | nt
CCOC(=O)c1cnc2ccc(C)cc2c1Nc1ccc(N(CC)CC)cc1 | nt | nt | nt | i | i
O=C1c2cccc3c([N+](=O)[O-])ccc(c23)C(=O)N1O | 41.7 | i | i | i | i
SMILES | D2 ag-1 | D2 antag | D2 PAM-1 | D2 ag-2 | D2 PAM-2
Cc1ccc(CN2C3CCCC2CC(NC(=O)c2ccc(C)cc2)C3)cc1 (configuration not stated) | i | 74 | i | i | i
Cc1ccc2c(c1)-c1c(cnn1CC(=O)N1CCN(c3ccccc3F)CC1)CO2 | nt | nt | nt | i | i
CCc1ccc(-c2nc(CS(=O)CC(=O)NCCc3ccc(Cl)cc3)c(C)o2)cc1 (configuration not stated) | nt | nt | nt | nt | i
O=C(Nc1ccc2nn(-c3ccccc3)nc2c1)c1ccc(-c2cccc(Cl)c2)o1 | nt | nt | nt | i | i
COC(=O)c1c(C(=O)OC)c2cc(C(=O)c3ccccc3)ccn2c1Cl | i | i | i | i | 47.2
CC(C)(Cc1ccc(O)cc1)NC(=O)CC(=O)N=Nc1c(O)[nH]c2ccc(Br)cc12 | i | i | i | 31 | i
CCN(CC)CCNC(=O)c1cc2cc(Br)ccc2s1 | i | 50.3 | i | i | i
CCOC(=O)c1sc2nc3c(cc2c1N)COC(C)(CC)C3 (configuration not stated) | i | i | i | i | i
CCN(CC)C(=O)C1=C(C)NC(=S)NC1c1cccs1 (configuration not stated) | i | 30.7 | i | i | i
Cc1cccc(NC(=O)c2cc(S(=O)(=O)NCCc3ccccc3)ccc2F)c1C | nt | nt | nt | nt | i
Cc1nc2sccn2c(=O)c1S(=O)(=O)Nc1ccc(N2CCN(C(=O)C(C)C)CC2)cc1 | i | i | i | i | 50.7!
CCOC(=O)C1(CCc2ccccc2)CCN(Cc2nccn2CC)CC1 | i | i | i | i | i
O=C(COc1ccc(Br)cc1)NCCNC(=O)c1ccncc1 | i | 47.3 | i | i | i
COC(=O)CC1COc2ccccc2N1C(=O)c1ccc(C(C)(C)C)cc1 (configuration not stated) | ? | i | 59 | 33 | i
Cc1ccsc1/C=N\NC(=O)CCc1c(C)n[nH]c1C | i | i | i | i | i
CCOc1ccc(Nc2nc(C)c(NC(=O)c3cccc(F)c3)c(Nc3ccc(OCC)cc3)n2)cc1 | nt | nt | nt | i | i
COc1ccc(CC(=O)Nc2ccc(-c3noc(-c4cc(OC)c(OC)c(OC)c4)n3)cc2)cc1 | i | i | i | i | 42
COc1cc2ccccc2cc1C(=O)Nc1ccc2oc(-c3cccc(C)c3)nc2c1 | nt | nt | nt | i | i
CCOc1ccc(CCNC(=O)c2ccc(CS(=O)(=O)c3ccccc3C)o2)cc1OCC | nt | nt | nt | i | i
COc1c(C)cc(Br)cc1C(=O)Nc1ccccc1C | i | i | i | i | i
O=C(NCc1ccc(F)cc1)c1ccc2c(c1)N(Cc1c(F)cccc1Cl)C(=O)CS2 | nt | nt | nt | i | i
CCCNC(=O)c1ccc2c(c1)N=C(CCC)c1ccccc1S2 | nt | nt | nt | i | i
O=C(Cc1ccc(Cl)cc1)Nc1ccc(-c2cc3ccccc3oc2=O)c(Cl)c1 | i | 46 | i | i | i
CCCCN(C)CCNC(=O)c1nn(-c2ccc(OC)cc2)c(=O)c2c1c1ccccc1n2C | i | 34 | i | i | i
